Abeta yeast res = restores growth of yeast expressing A-beta42 peptide | 410,000 tested, 0.063% active | Potency, µM (top dose mostly 46.1 µM), most hits filed as activators | yeast expressing A-beta42, growth rescue, OD600, 48 h; response scale: 0% DMSO, 100% iron-clioquinol control; also: nearly all actives have a fitted effect of over 55% in size
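Yeast A-beta toxicity model in growth medium with pinned compounds, 48 h at 30 C; growth read as absorbance at 600 nm. Normalized to FeCl3/clioquinol equimolar mix (positive) and DMSO (negative).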
aSyn rescue = inhibitors of alpha-synuclein toxicity in yeast | Potency, µM (top dose mostly 46.1 µM), without a hit: at the highest dose growth rescue (activation), most hits filed as activators | 370,000 tested, 0.14% active | Yeast expressing alpha-synuclein, growth rescue, BacTiter-Glo, 24 h; also: % of control where 0% means no effect; nearly all actives have a fitted effect of over 65% in size
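Readout is rescue of growth in alpha-synuclein-expressing yeast, so inhibitors of toxicity appear as activators. Growth after 24 hr at 30 deg C in galactose medium is quantified by luminescence.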
FUS yeast rescue = suppressors of FUS proteinopathy in yeast | S. cerevisiae FUS-expressing, growth rescue, OD600, 24 h | Potency, µM (top dose mostly 76.6 µM), usual class: activators | 390,000 tested, 0.24% active | AID 1347120;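 also: plate controls were DMSO vehicle for no effect and reference control for full effect; nearly all actives have a fitted effect of over 55% in size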
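Restored growth of FUS-toxic S. cerevisiae, read as 600 nm absorbance after 24 h at 30C in galactose medium (starting OD 0.005). Controls CP55940 and DMSO.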
ERG-DNA inh = ERG Ets/DNA interaction inhibition | Potency, µM (highest dose often 76.9 µM), inactives show at the highest dose FP activity, negative = inhibition, actives largely listed as inhibitors | 370,000 tested, 0.028% active | P11308 | fluorescence polarization, His-ERG Ets domain / labelled DNA; active = well fitted inhibition curve with a large enough effect in the polarisation, with a control signal flat; inconclusive = small, poorly fitted or top-dose-only effect, or effect the other way, or a change in a side signal; inactive = no such curve, though single readings can be large or run the other way; the % refers to the polarisation;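 also: polarization taken with two DNA probes labelled with fluorescein and Texas red; % of control where 0% means no effect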
Target sequence (P11308 whole entry, looked up, the tested form may be a part): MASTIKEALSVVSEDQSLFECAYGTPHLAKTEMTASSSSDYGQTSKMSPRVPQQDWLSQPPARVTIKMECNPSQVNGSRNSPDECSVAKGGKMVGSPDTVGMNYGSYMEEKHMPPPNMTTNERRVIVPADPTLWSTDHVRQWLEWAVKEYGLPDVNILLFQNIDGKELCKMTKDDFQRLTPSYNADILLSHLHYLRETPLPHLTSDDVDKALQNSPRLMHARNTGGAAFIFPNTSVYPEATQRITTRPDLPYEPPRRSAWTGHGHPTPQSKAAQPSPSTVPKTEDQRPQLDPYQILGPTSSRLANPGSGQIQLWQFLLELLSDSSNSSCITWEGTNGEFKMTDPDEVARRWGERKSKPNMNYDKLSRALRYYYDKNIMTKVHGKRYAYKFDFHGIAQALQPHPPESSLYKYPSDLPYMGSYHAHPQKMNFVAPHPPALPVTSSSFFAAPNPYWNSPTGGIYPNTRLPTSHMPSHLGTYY
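His-tagged ERG Ets domain (1 uM in the protein solution; 300mM KCl, 50mM Tris-HCl, 1mM EDTA, 1mM DTT, pH 7.5) received compound, then a probe mix of 5 nM fluorescein-DNA and 100nM Texas-615-DNA. Fluorescence polarization was read for both dyes.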
Mito fusion yeast = blocks mitochondrial division or promotes mitochondrial fusion; S. cerevisiae fusion-defective mutant growth rescue, CellTiterGlo 48 h; 320,000 tested, 0.23% active; Potency, µM (titrated, usually from 46.1 µM), for the others: at the top dose growth rescue (activation), actives largely listed as activators; also: % of control where 0% means no effect; nearly all actives have a fitted effect of over 45% in size
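Compounds are tested for their ability to restore growth of mitochondrial fusion-defective yeast strains at non-permissive 37C in YPEG medium over 48 hours. Viability is quantified by luciferase luminescence.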
TDP-43 yeast inh = rescues yeast growth from TDP-43 toxicity; TDP-43 expressing yeast growth rescue, BacTiter-Glo, 24 h; Potency, µM (doses to about 46.1 µM), for inactives: at the highest dose growth rescue (activation), actives largely listed as activators; 410,000 tested, 1.8% active; AID 652104; also: % of control where 0% means no effect; nearly all actives have a fitted effect of over 50% in size
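Yeast cells expressing TDP-43 under galactose induction are exposed to compounds for 24 hr at 30 deg C. BacTiter-Glo luminescence measures growth, so protective compounds score as activators.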
Numbers without * were called inactive; i = inactive; ? = inconclusive; nt = no result given; ! = not active in a repeat; [ ] = remark or other dose. Most compounds without a hit are left out; they make up all but 2.2% or so of the library. Unless noted, calls follow the shape of the dose curve; as a rule, active = well fitted curve in the direction sought with a large enough effect; inconclusive = small, poorly fitted or top-dose-only effect, or another doubt; inactive = no such curve, though single readings can be large; an effect the other way counts as inactive or inconclusive. Potency is read from the fitted curve at half-maximal effect.

SMILES | Abeta yeast res | aSyn rescue | FUS yeast rescue | ERG-DNA inh | Mito fusion yeast | TDP-43 yeast inh
O=[N+]([O-])c1nn(-c2ccccc2)n(O)c1=NCCc1ccccc1 | i | 2% | nt | 6% | 18µM* | 7.1µM*
Cc1cccc(CCNc2ncnc3onc(-c4ccc(Cl)cc4)c23)c1 | i | nt | i | -5% | nt | 35µM*
CCNc1ccc(C(=O)Nc2ccc3nc(C)sc3c2)cc1[N+](=O)[O-] | i | 3% | i | -5% | 35µM* | 20%
COc1ccc(OC)c(NC(=O)c2ccc3c(c2)c(C)c(C)n3Cc2ccc(F)cc2)c1 | i | nt | i | 0% | nt | -3%
COC(=O)C[C@H]1CC[C@H](NC(=O)Nc2ccccc2F)[C@@H](CO)O1 | i | -2% | i | nt | nt | 25%
Clc1cccc(CNc2ccn3nc(-c4ccco4)cc3n2)c1 | i | ? | i | nt | nt | 16µM*
Cc1cccc(N2CCN(C(=O)c3nn(C)c4c3CSc3ccccc3-4)CC2C)c1 (centres undefined) | i | nt | i | 3% | nt | 28%
COc1ccc(N2CCN(CCS(=O)(=O)c3cc(Cl)ccc3Cl)CC2)cc1 | i | -2% | i | -2% | 3% | 13µM*
CC1(C)CC(=O)C(N=Nc2cc(Cl)c(Cl)c(Cl)c2)=C(O)C1 | i | 6% | i | -10% | 0% | 7%
COc1cc(/C=C(/C#N)C(=O)c2c(C)[nH]c3ccccc23)ccc1OCC#N | i | -12% | i | 8% | -4% | 5%
CC(=O)Nc1ccc(-c2sc(Nc3cccc4ccccc34)n[n+]2-c2ccccc2)cc1 | i | 18% | 32µM* | -1% | 2% | -4%
Cc1cc(OCc2nc(-c3cccnc3)no2)c(C)cc1Br | i | 1% | i | 11% | 4% | 1%
COc1ccc(-c2csc(C(O)c3ccc(F)cc3)n2)cn1 (centres undefined) | i | 2% | i | nt | nt | 35µM*
COC(=O)C1(C(=O)OC)CCCCN(S(=O)(=O)c2ccc(C)cc2)CCC1 | i | -1% | i | nt | nt | 24%
Cc1cccc(N(C)c2nc3ccc(C)cc3n3cnnc23)c1 | i | nt | i | 0% | nt | 13µM*
O=C(NCCCN1CCCC1)c1[nH]c(C(F)(F)F)nc1-c1ccccc1 | i | -6% | i | nt | nt | 15%
CC[C@@H](C)C(NC(=O)OC(C)(C)C)c1cn([C@@H](CCCCNC(=O)OC(C)(C)C)C(=O)N2CCN(C(=O)OC(C)(C)C)CC2)nn1 (some centres undefined) | i | 3% | i | -11% | -4% | 0%
Nc1cccc(N2C(=O)c3cccc4c(N)ccc(c34)C2=O)c1 | i | -1% | i | ? | 9% | -3%
CCCCN(C)c1nc(C)nc2c1nnn2Cc1ccccc1 | nt | nt | i | nt | nt | nt
O=[N+]([O-])c1cc(F)c2cccnc2c1O | ? | ? | i | -1% | -20% | 4µM*
O=C(Nc1cccc2ccccc12)c1ccco1 | i | -2% | i | nt | nt | 16µM*
CCOC(=O)C1=C(C)NC(C)=C(C(=O)OCC)C1C(=O)OCC(=O)N(C)Cc1ccccc1 | i | -10% | i | 5% | nt | -16%
CCCN(CCC)C(=S)NC(=O)c1ccc(-c2ccccc2)cc1 | i | -12% | i | -10% | 11% | 14µM*
COc1ccc(OC)c(-c2csc(NC(=O)Cc3cc(OC)c(OC)c(OC)c3)n2)c1 | i | 3% | i | 11% | -6% | 4%
CC(C)Sc1cc(N2CCCC2)nc(-c2ccccc2Cl)n1 | i | 12% | i | -13% | 10% | 14µM*
SMILES | Abeta yeast res | aSyn rescue | FUS yeast rescue | ERG-DNA inh | Mito fusion yeast | TDP-43 yeast inh
O=C(N/N=C/c1cn(CCOc2ccccc2)c2ccccc12)c1ccncc1 | i | -4% | i | -11% | 9% | -23%
COc1ccc(-c2cccc(NC(=O)COc3ccc(Cl)cc3)c2)nn1 | i | -11% | i | 5% | ? | 11µM*
O=C(c1ccc(S(=O)(=O)Cc2ccccc2F)c([N+](=O)[O-])c1)N1CCCCCC1 | i | 17% | i | -1% | 9% | 6%
O=C1c2nc3ccccn3c2C(=O)N1Cc1ccccc1 | i | 10% | i | nt | 1% | 0%
O=[N+]([O-])c1ccc(S(=O)(=O)Nc2ccncc2)cc1 | i | 2% | i | -3% | 2% | 15%
O=C(NCCc1ccccc1F)c1ccc(Sc2ccccc2Cl)c([N+](=O)[O-])c1 | nt | nt | i | nt | nt | nt
CCn1c(SC/C=C/c2ccccc2)nnc1-c1cccs1 | i | 5% | i | 6% | 10% | 7%
Nc1ccc(N2CCN(c3ccc(Cl)c(Cl)c3)CC2)cc1 | i | 12% | nt | nt | 13µM* | 8.9µM*
S=c1[nH]nc(-c2ccc(Cl)cc2)n1/N=C/C=C/c1ccco1 | 5µM* | 15% | ? | 9% | 2% | -21%[1.82 µM]
Cc1ccc(S(=O)(=O)N(C)CC(=O)O/N=C(\N)c2cccnc2)cc1 | i | 2% | nt | -2% | nt | 13%
COc1cccc(C(=O)c2cn(CC(=O)NCc3ccccc3)c3nc(C)ccc3c2=O)c1 | i | nt | i | 1% | nt | -26%
COc1ccc(OC)c(CNC(=O)c2ccc(Sc3ccc(Cl)cc3)c(NC(C)=O)c2)c1 | i | nt | ? | -2% | nt | 25%
CC1CC(C)CN(C(=O)c2cc3cc(Br)cc(Br)c3o2)C1 (centres undefined) | i | -8% | i | -9% | 11% | 32µM*
COc1cc2c(C(=O)N3CCN(c4cccc(C(F)(F)F)c4)CC3)cn(CC(C)C)c(=O)c2cc1OC | i | nt | 22µM* | -6% | nt | ?
O=[N+]([O-])c1cccc(N/N=C/c2cccc(O)c2O)c1 | i | 16% | i | -4% | 3% | 13µM*
C=CCN1c2ccc(Br)cc2C(=O)CS1(=O)=O | i | 4% | i | 38% | -3% | 20µM*
CC(C)CN(C(=O)c1ccc(=O)n(C)n1)c1nc2ccccc2s1 | i | 0% | i | 1% | 1% | 16µM*
